Among all 5,500 compounds or so, about 2,000 (36%) were called active. About 18% were inconclusive and are not listed. Rule as the data show it: active = normalized growth mostly below about 0.91 (no sharp cut-off); inconclusive = no clear call, values can overlap the other calls; inactive = mostly above about 0.92. Some of the results follow.
Experiment: chemical genetic growth profiling, strain panel (AID 1159580);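 also: tested at 20 µM; growth read once vehicle control cultures reached saturation at 30 °C; 1 = growth at the plate median or of vehicle wells; lower values mean less growth of the strain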
Conditions: growth OD

Measured: normalized growth

COC[C@]12CN(C=O)C3[C@@H]4[C@H](OC)C1[C@]3(C1CC3(O)C(OC)C(O)C4(OC(C)=O)C1C3OC(=O)c1ccccc1)[C@@H](OC)C[C@H]2O (stereo not given in full)
inactive: S. cerevisiae deletion strains, locus YJR066W, strain TOR1, stronger effect = lower value 0.991 | S. cerevisiae deletion strains, locus YJR075W, strain HOC1, stronger effect = lower value 1.02 | S. cerevisiae deletion strains, locus YKL009W, strain mrt4, stronger effect = lower value 0.991 | S. cerevisiae deletion strains, locus YKL068W, stronger effect = lower value 1 | S. cerevisiae deletion strains, locus YKL085W, strain MDH1 (second series), stronger effect = lower value 1.01 | S. cerevisiae deletion strains, locus YKL085W, strain MDH1, stronger effect = lower value 1.01 | S. cerevisiae deletion strains, locus YKL160W, strain elf1, stronger effect = lower value 1.01 | S. cerevisiae deletion strains, locus YKR001C, strain vps1, stronger effect = lower value 1.02 | S. cerevisiae deletion strains, locus YKR026C, strain gcn3, stronger effect = lower value 1.02 | S. cerevisiae deletion strains, locus YKR091W, strain srl3, stronger effect = lower value 1.01 | S. cerevisiae deletion strains, locus YLL001W, strain dnm1, stronger effect = lower value 1.01 | S. cerevisiae deletion strains, locus YLL026W, stronger effect = lower value 1.01 | S. cerevisiae deletion strains, locus YLL041C, strain sdh2, stronger effect = lower value 1.01 | S. cerevisiae deletion strains, locus YLR027C, strain aat2, stronger effect = lower value 1 | S. cerevisiae deletion strains, locus YLR039C, strain RIC1, stronger effect = lower value 1.06 | S. cerevisiae deletion strains, locus YLR058C, strain SHM2, stronger effect = lower value 1.02 | S. cerevisiae deletion strains, locus YLR102C, strain apc9, stronger effect = lower value 1.01 | S. cerevisiae deletion strains, locus YLR113W, strain HOG1, stronger effect = lower value 0.972 | S. cerevisiae deletion strains, locus YLR221C, strain rsa3, stronger effect = lower value 1.01 | S. cerevisiae deletion strains, locus YLR258W, strain gsy2, stronger effect = lower value 1.02 | S. cerevisiae deletion strains, locus YLR262C, strain YPT6 (second series), stronger effect = lower value 0.995 | S. cerevisiae deletion strains, locus YLR262C, strain YPT6, stronger effect = lower value 1.04 | S. cerevisiae deletion strains, locus YLR268W, strain sec22, stronger effect = lower value 0.992 | S. cerevisiae deletion strains, locus YLR320W, strain mms22, stronger effect = lower value 1.03 | S. cerevisiae deletion strains, locus YLR342W, strain FKS1 (second series), stronger effect = lower value 1.01 | S. cerevisiae deletion strains, locus YLR342W, strain FKS1, stronger effect = lower value 1.03 | S. cerevisiae deletion strains, locus YLR357W, strain rsc2, stronger effect = lower value 1.01 | S. cerevisiae deletion strains, locus YLR370C, strain arc18, stronger effect = lower value 1.01 | S. cerevisiae deletion strains, locus YLR371W, strain rom2, stronger effect = lower value 0.995 | S. cerevisiae deletion strains, locus YLR384C, strain iki3, stronger effect = lower value 1.01 | S. cerevisiae deletion strains, locus YLR418C, strain cdc73, stronger effect = lower value 1.05 | S. cerevisiae deletion strains, locus YML016C, strain PPZ1, stronger effect = lower value 0.999 | S. cerevisiae deletion strains, locus YML032C, strain rad52, stronger effect = lower value 0.995 | S. cerevisiae deletion strains, locus YML120C, strain ndi1, stronger effect = lower value 1.01 | S. cerevisiae deletion strains, locus YML124C, strain tub3, stronger effect = lower value 1.01 | S. cerevisiae deletion strains, locus YMR058W, strain fet3, stronger effect = lower value 1.01 | S. cerevisiae deletion strains, locus YMR078C, strain ctf18, stronger effect = lower value 1.01 | S. cerevisiae deletion strains, locus YMR125W, strain sto1, stronger effect = lower value 1.01 | S. cerevisiae deletion strains, locus YMR129W, stronger effect = lower value 1.01 | S. cerevisiae deletion strains, locus YMR205C, strain PFK2, stronger effect = lower value 1.01 | S. cerevisiae deletion strains, locus YMR223W, strain ubp8, stronger effect = lower value 1.01 | S. cerevisiae deletion strains, locus YMR231W, strain pep5, stronger effect = lower value 1 | S. cerevisiae deletion strains, locus YMR307W, strain GAS1, stronger effect = lower value 1.02 | S. cerevisiae deletion strains, locus YNL067W, strain RPL9B, stronger effect = lower value 1.03 | S. cerevisiae deletion strains, locus YNL071W, strain lat1, stronger effect = lower value 1 | S. cerevisiae deletion strains, locus YNL183C, strain NPR1, stronger effect = lower value 0.987 | S. cerevisiae deletion strains, locus YNL209W, strain ssb2, stronger effect = lower value 1 | S. cerevisiae deletion strains, locus YNL233W, strain BNI4, stronger effect = lower value 1.01 | S. cerevisiae deletion strains, locus YNL248C, strain rpa49, stronger effect = lower value 1.02 | S. cerevisiae deletion strains, locus YNL250W, strain rad50, stronger effect = lower value 1.04 | S. cerevisiae deletion strains, locus YNL271C, strain bni1, stronger effect = lower value 1.02 | S. cerevisiae deletion strains, locus YNL298W, strain CLA4, stronger effect = lower value 1.02 | S. cerevisiae deletion strains, locus YNL307C, strain MCK1, stronger effect = lower value 1.01 | S. cerevisiae deletion strains, locus YNL322C, strain KRE1 (second series), stronger effect = lower value 1.02 | S. cerevisiae deletion strains, locus YNR049C, strain mso1, stronger effect = lower value 1.01 | S. cerevisiae deletion strains, locus YNR052C, strain pop2, stronger effect = lower value 1.01 | S. cerevisiae deletion strains, locus YOL006C, strain TOP1, stronger effect = lower value 1.03 | S. cerevisiae deletion strains, locus YOL012C, strain htz1 0.737 | S. cerevisiae deletion strains, locus YOL147C, strain pex11, stronger effect = lower value 1 | S. cerevisiae deletion strains, locus YOR001W, strain rrp6, stronger effect = lower value 1.02 | S. cerevisiae deletion strains, locus YOR061W, strain CKA2, stronger effect = lower value 1.01 | S. cerevisiae deletion strains, locus YOR069W, strain VPS5, stronger effect = lower value 1.01 | S. cerevisiae deletion strains, locus YOR070C, strain gyp1, stronger effect = lower value 1 | S. cerevisiae deletion strains, locus YOR080W, strain dia2, stronger effect = lower value 1.01 | S. cerevisiae deletion strains, locus YOR083W, strain WHI5, stronger effect = lower value 1.01 | S. cerevisiae deletion strains, locus YOR106W, strain vam3, stronger effect = lower value 1 | S. cerevisiae deletion strains, locus YOR136W, strain idh2, stronger effect = lower value 1.01 | S. cerevisiae deletion strains, locus YOR144C, strain elg1, stronger effect = lower value 1.01 | S. cerevisiae deletion strains, locus YOR184W, strain ser1, stronger effect = lower value 1.01 | S. cerevisiae deletion strains, locus YOR231W, strain MKK1, stronger effect = lower value 1.01 | S. cerevisiae deletion strains, locus YOR265W, strain rbl2, stronger effect = lower value 1 | S. cerevisiae deletion strains, locus YOR270C, strain vph1, stronger effect = lower value 1.03 | S. cerevisiae deletion strains, locus YOR290C, strain snf2, stronger effect = lower value 1.02 | S. cerevisiae deletion strains, locus YOR316C, strain cot1, stronger effect = lower value 1.01 | S. cerevisiae deletion strains, locus YPL051W, strain arl3, stronger effect = lower value 1.01 | S. cerevisiae deletion strains, locus YPL078C, strain atp4, stronger effect = lower value 1.01 | S. cerevisiae deletion strains, locus YPL106C, strain sse1, stronger effect = lower value 0.999 | S. cerevisiae deletion strains, locus YPL240C, strain hsp82, stronger effect = lower value 1.01 | S. cerevisiae deletion strains, locus YPL256C, strain CLN2, stronger effect = lower value 1.08 | S. cerevisiae deletion strains, locus YPR119W, strain clb2, stronger effect = lower value 1 | S. cerevisiae deletion strains, locus YPR141C, strain kar3, stronger effect = lower value 0.998 | S. cerevisiae deletion strains, locus YPR163C, strain tif3, stronger effect = lower value 1.01 | S. cerevisiae deletion strains, locus YPR167C, strain met16, stronger effect = lower value 1.01 | S. cerevisiae deletion strains, strain wtn01, stronger effect = lower value 0.99 | S. cerevisiae strains, strain wild type, stronger effect = lower value 1.02

From PubChem BioAssay AID1159580 (chemical genetic matrix, 2015)
